In all, about 360,000 compounds went through this assay and about 16,000 (4.4%) were called active. About 9% were inconclusive and are not listed. The sample holds actives, similar compounds and a random draw of the others, so the mix is not that of the screen. Unmarked numbers belong to inactive results. The call rests on the fitted dose curve; in most records, active means well fitted inhibition curve with a large enough effect; inconclusive means small, poorly fitted or top-dose-only effect; inactive means no such curve, though single readings can be large or run the other way.
The compounds below were run against Bromodomain adjacent to zinc finger domain protein 2B (Homo sapiens) (UniProt Q9UIF8) (assay: qHTS Assay for Inhibitors of BAZ2B). Conditions: AlphaScreen BAZ2B-H3K14Ac peptide displacement; series mostly up to 114 µM; activity change, negative = inhibition: at the top concentration.
Chain of Bromodomain adjacent to zinc finger domain protein 2B (Homo sapiens) (Q9UIF8 whole entry, looked up, the tested form may be a part): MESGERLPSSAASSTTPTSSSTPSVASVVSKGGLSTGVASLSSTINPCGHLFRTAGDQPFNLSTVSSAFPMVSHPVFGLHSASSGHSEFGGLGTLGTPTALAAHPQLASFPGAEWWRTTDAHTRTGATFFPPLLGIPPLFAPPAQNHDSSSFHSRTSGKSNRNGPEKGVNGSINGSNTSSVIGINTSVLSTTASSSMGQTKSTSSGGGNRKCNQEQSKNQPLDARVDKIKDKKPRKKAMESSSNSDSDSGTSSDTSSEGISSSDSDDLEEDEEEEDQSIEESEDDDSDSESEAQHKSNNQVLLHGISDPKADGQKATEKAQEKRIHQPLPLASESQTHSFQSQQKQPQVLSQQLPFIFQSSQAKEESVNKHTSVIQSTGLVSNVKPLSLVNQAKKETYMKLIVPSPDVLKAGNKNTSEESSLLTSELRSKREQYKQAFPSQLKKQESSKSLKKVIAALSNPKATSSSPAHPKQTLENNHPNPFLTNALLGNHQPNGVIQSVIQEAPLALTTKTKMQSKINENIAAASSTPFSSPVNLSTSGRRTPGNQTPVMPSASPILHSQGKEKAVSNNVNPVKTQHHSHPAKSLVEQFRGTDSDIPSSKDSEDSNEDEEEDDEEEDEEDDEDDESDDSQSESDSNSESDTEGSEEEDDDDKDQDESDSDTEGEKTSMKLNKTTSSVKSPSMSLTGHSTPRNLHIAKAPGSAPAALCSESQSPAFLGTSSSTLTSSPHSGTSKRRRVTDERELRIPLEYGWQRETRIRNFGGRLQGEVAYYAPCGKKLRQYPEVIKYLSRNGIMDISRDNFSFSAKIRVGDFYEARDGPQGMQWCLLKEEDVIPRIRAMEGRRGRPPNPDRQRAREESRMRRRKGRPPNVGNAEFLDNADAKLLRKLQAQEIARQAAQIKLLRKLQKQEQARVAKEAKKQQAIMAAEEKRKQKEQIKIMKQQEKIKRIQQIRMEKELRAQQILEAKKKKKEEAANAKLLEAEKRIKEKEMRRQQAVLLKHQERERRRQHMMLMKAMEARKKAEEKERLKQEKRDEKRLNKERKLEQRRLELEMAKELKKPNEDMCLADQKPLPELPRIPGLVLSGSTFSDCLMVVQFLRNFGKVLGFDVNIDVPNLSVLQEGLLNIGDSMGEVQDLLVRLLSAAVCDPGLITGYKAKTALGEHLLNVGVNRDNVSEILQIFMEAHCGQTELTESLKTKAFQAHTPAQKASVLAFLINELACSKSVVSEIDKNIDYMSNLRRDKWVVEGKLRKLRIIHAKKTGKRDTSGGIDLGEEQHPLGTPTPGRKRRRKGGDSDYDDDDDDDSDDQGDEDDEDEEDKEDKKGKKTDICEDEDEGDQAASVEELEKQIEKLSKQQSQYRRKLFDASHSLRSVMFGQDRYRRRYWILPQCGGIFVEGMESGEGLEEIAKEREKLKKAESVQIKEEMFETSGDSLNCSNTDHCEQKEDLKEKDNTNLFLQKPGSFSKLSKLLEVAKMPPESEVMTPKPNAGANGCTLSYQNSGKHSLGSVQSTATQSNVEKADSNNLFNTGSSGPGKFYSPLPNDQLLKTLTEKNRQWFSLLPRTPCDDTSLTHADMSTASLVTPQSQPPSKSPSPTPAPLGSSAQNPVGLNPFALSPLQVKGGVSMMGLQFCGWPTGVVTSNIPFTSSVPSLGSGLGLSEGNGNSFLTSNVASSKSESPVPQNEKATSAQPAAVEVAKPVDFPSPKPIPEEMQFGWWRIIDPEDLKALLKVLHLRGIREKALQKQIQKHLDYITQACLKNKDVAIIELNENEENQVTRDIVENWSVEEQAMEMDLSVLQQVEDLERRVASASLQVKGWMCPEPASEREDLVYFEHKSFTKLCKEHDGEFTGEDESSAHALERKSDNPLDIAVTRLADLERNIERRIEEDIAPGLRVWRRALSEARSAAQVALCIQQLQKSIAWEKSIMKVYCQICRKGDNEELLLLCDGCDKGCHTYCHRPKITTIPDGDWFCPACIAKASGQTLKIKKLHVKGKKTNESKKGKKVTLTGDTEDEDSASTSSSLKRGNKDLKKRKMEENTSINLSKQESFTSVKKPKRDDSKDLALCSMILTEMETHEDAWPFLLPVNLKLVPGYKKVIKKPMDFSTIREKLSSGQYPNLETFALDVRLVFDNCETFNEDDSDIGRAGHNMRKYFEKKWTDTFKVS
Source text: BAZ2B (bromodomain adjacent to zinc finger domain, 2B) belongs to a family of ubiquitously expressed bromodomain containing proteins, which biological function has not yet been elucidated. […] The interaction of BAZ2B with ISWI mediated by the BAZ1 motif has recently been described. […] The protocol is based on the AlphaScreen (PerkinElmer) displacement assay developed by NCGC [5], but uses the peptide ligand Biot-H3K14Ac, a high affinity binding partner for BAZ2B, in an AlphaScreen format. Although AlphaScreen has significant advantages with its utility in a variety of epigenetic target assays, the primary screening data provided in this deposition should be used with caution due to the prevalence of screening artifacts. The top compound concentration tested was 110uM in this assay, which increases number of actives and potential artifacts. An AlphaScreen counterscreen is highly recommended to be run against any putative actives to eliminate non-specific artifacts. Alternatively, one can use other AlphaScreen assays in PubChem to filter out promiscuous hits. Eberharter, A. et al. ACF1 improves the effectiveness of nucleosome mobilization by ISWI through PHD-histone contacts. The EMBO journal 23, 4029-4039. 2004. PMID: 15457208 [2] Jones, M.H. et al. A novel family of bromodomain genes. Genomics 63, 40-45. 2000. PMID: 10662543 [3] Yasgar, et al. Compound Management for Quantitative High-Throughput Screening. JALA. 2008 Apr;13(2):79-89. PMID: 18496600 [4] Inglese, et al. Quantitative high-throughput screening: a titration-based approach that efficiently identifies biological activities in large chemical libraries. Proc Natl Acad Sci. 1;103(31):11473-8. 2006. PMID: 16864780 [5] Quinn et al. A chemiluminescence-based method for identification of histone lysine methyltransferase inhibitors. Mol Biosyst 6(5): 782-8. 2010. PMID: 20567762 [6] Baell,Holloway. New substructure filters for removal of pan assay interference compounds (PAINS) from screening libraries and for their exclusion in bioassays. J Med Chem. 53(7):2719-40. 2010. PMID: 20131845 NIH Molecular Libraries Probe Production Network [MLPCN] NIH Chemical Genomics Center [NCGC] Structural Genomics Consortium (SGC) NIH Grant: 5U54 MH084681-02
To each well of a 1,536w plate, 2ul of BAZ2B protein (final 50nM) and 1ul biotinylated histone peptide acetylated at Lys14 [b-H3(5-23)K14Ac] (final 50nM) were added in 1x PBS buffer, pH 7.4, containing 0.01% Tween-20, using a nanoliter dispenser. Formation of a protein-peptide complex proceeded at room temperature for 30 min. A Kalypsys pin-tool was employed to transfer 23 nL of library compound solution in DMSO to each well. Following a 30 min incubation of the protein-peptide complex with compounds at room temperature, a mixture of 40 ug/mL each streptavidin-coated donor and nickel chelate acceptor AlphaScreen beads (final 10 ug/mL) were added in a 1ul dispense for a final volume of 4ul. A brief centrifugation followed (1000rpm, 1 min) and were then incubated protected from the light for 20 min at room temperature. Plates were read on an EnVision multilabel plate reader using the 1,536 plate HTS AlphaScreen aperture (excitation time 80 ms, measurement time 240 ms).
In the case of `Cc1ccccc1NC(=O)c1ccccc1NS(=O)(=O)c1cccc2cccnc12`, the “activity change, negative = inhibition” value is reported as -10.2%.
`CCOC(=O)C1CCN(c2ncnc3c2c(-c2ccccc2)cn3-c2cccc(C)c2)CC1` was tested, and the “activity change, negative = inhibition” value was -23.7%.
With `Cc1ccc2nc(N(CCN(C)C)C(=O)C3=COCCO3)sc2c1` the “activity change, negative = inhibition” value was -2.02%.
For `CCC(C(=O)Nc1cccc(Cl)c1C)n1nc(-c2ccc(C)cc2)ccc1=O` (configuration not stated), the “activity change, negative = inhibition” value was -22.7%.
In the case of `COc1ccc(/C(O)=C2/C(=O)C(=O)N(CCCN(C)C)C2c2ccccc2)cc1OC` (configuration not stated), the “activity change, negative = inhibition” value is reported as 6.91%.
With `Cc1ccc(C)c(N2CCN(C(=O)Cn3ncc4c(=O)oc5ccc(C)cc5c43)CC2)c1` the “activity change, negative = inhibition” value was -26%.
`S=c1[nH]nc(-c2ccco2)n1/N=C/c1ccc(Br)s1` was tested, and the Potency was 70.8 µM (active).
With `Cc1ccc(-n2cnc3cc(C(=O)NCCC4=CCCCC4)ccc32)cc1Cl` the “activity change, negative = inhibition” value was -4.95%.
For `C/C(=C/c1ccccc1)C(=O)N1CCN(c2ccccc2)CC1`, the Potency was 56.2 µM (active).
`COc1ccc(C(=O)Nc2ccccc2C(=O)N2CCN(c3ccccc3)CC2)cc1` was tested, and the “activity change, negative = inhibition” value was -20.7%.
For `CC(=O)c1sc(NC(=O)C2=NN(c3ccccc3)C(=O)CC2)nc1C`, the Potency was 70.8 µM (active).
For `CN(C)c1ccc(C(CNC(=O)c2ccc(F)cc2)c2c[nH]c3ccccc23)cc1` (configuration not stated), the Potency was 12.6 µM (active).
`O=C(Nc1cc(C(F)(F)F)ccc1Cl)c1nc2ccccc2nc1N1CCCCC1` was tested, and the “activity change, negative = inhibition” value was -31.3%.
For `Cc1cccc(-c2nc(SCc3ccc(Br)cc3)n3[nH]c(=O)cc3n2)c1`, the “activity change, negative = inhibition” value was -0.89%.
For `CCOC(=O)c1c(C)[nH]c(C)c1S(=O)(=O)N1CCCC(C(=O)NCc2ccccc2Cl)C1` (configuration not stated), the “activity change, negative = inhibition” value was -21.1%.
With `CCN(CC)C(=O)CSc1nc2ccsc2c(=O)n1Cc1ccccc1Cl` the “activity change, negative = inhibition” value was -24.2%.
For `COc1ccccc1NC(=O)c1sc2nc(C)c(C(=O)Nc3ccc(Cl)cc3)c(-c3ccc(Br)cc3)c2c1N`, the “activity change, negative = inhibition” value was -20.6%.
For `Cc1c(C)n(Cc2ccc(Cl)cc2)c2ccc(C(=O)NCCCN3CCOCC3)cc12`, the Potency was 39.8 µM (active).
In the case of `COc1cc([N+](=O)[O-])ccc1NC(=S)N1CCN(c2ccccn2)CC1`, the “activity change, negative = inhibition” value is reported as -30%.
For `O=C(C1=C(O)C(=O)N(Cc2ccccc2)C1c1ccco1)c1ccco1` (configuration not stated), the “activity change, negative = inhibition” value was -32.8%.
`O=C(c1cc(C(=O)N2CCN(c3ccc(F)cc3)CC2)cc([N+](=O)[O-])c1)N1CCN(c2ccc(F)cc2)CC1` was tested, and the “activity change, negative = inhibition” value was -32.9%.
For `COc1ccc(CCNC(=O)c2ccc3c(c2)sc2nc(-c4ccc(C)cc4)cn23)cc1OC`, the “activity change, negative = inhibition” value was -0.933%.
With `CC(C)Cn1c(=O)c2ccccc2n2c(CCC(=O)N3CCN(c4cccc(Cl)c4)CC3)nnc12` the “activity change, negative = inhibition” value was -0.869%.
In the case of `Fc1ccc(N2CCN(Cc3cnc(Oc4ccc(Br)cc4)s3)CC2)cc1`, the “activity change, negative = inhibition” value is reported as -9.51%.
`COc1ccc(Br)cc1CNC(=O)c1cc(=O)[nH]c2ccc(S(=O)(=O)N3CCCC3)cc12` was tested, and the “activity change, negative = inhibition” value was 0.679%.
With `Cc1cccc(OCCCC(=O)Nc2sc3c(c2C(N)=O)CCC(C)C3)c1` (configuration not stated) the “activity change, negative = inhibition” value was -8.35%.
`Cc1ccc(Cn2c(CCCNC(=O)C3CCCCC3)nc3ccccc32)cc1` was tested, and the “activity change, negative = inhibition” value was -12.3%.
With `Cc1c(C(=O)Nc2ccccn2)oc2ccc(Br)cc12` the “activity change, negative = inhibition” value was -26.1%.
In the case of `CCc1cccc(C)c1NS(=O)(=O)c1ccc(-c2cc(C)no2)s1`, the “activity change, negative = inhibition” value is reported as 2.64%.
For `CC(=O)c1ccc(N2CCN(C3C(=O)c4ccccc4N3C(C)=O)CC2)cc1` (configuration not stated), the “activity change, negative = inhibition” value was -14.1%.
With `NC(=O)CCN1CCN(S(=O)(=O)/C=C/c2ccccc2)CC1` the “activity change, negative = inhibition” value was 3.29%.
In the case of `O=C1CCCC(O)=C1N=Nc1ccc(S(=O)(=O)N2CCOCC2)cc1`, the Potency is reported as 79.4 µM (active).
`COc1ccccc1OCC(=O)OCc1cc(-c2ccco2)on1` was tested, and the “activity change, negative = inhibition” value was 12.1%.
With `CCc1ccc(CNC(=O)c2cc3c(=O)n(CC)c4ccccc4c3s2)cc1` the “activity change, negative = inhibition” value was -8.35%.
For `Cc1ccc(C)c(CN2C(=O)c3ccccc3S(=O)c3ccc(C(=O)N4CCOCC4)cc32)c1` (configuration not stated), the “activity change, negative = inhibition” value was -12.7%.
In the case of `CSc1ncccc1C(=O)N1CCCC(CCC(=O)NCc2ccccc2F)C1` (configuration not stated), the “activity change, negative = inhibition” value is reported as -0.331%.
In the case of `CCN(CC)CCN(C(=O)c1ccc(S(=O)(=O)N2CCOCC2)cc1)c1nc2cc3c(cc2s1)OCCO3`, the “activity change, negative = inhibition” value is reported as -27.1%.
`CS(=O)(=O)C1=NN2C(=N)/C(=C\c3ccc(OCCOc4ccccc4)cc3)C(=O)N=C2S1` was tested, and the Potency was 50.1 µM (active).
With `CCOc1ccccc1C(=O)NC1(C(F)(F)F)NC(=O)N(CCc2ccc(OC)c(OC)c2)C1=O` (configuration not stated) the “activity change, negative = inhibition” value was -25.7%.
In the case of `Cc1ccc(OCCn2c(CNc3ccccc3C)nc3ccccc32)cc1`, the “activity change, negative = inhibition” value is reported as -26.1%.
With `Cc1oc2cc(Br)c(O)c(Br)c2c1C(=O)c1ccccc1` the “activity change, negative = inhibition” value was -15.4%.
With `CCC(=O)N1CCc2cc(Br)cc(S(=O)(=O)Nc3ccc(C)cc3C)c21` the “activity change, negative = inhibition” value was -0.535%.
For `CC1=C(C(=O)OCc2ccc(C)cc2)C(c2c(Cl)cccc2Cl)CC(=O)N1` (configuration not stated), the “activity change, negative = inhibition” value was -0.666%.
With `CCOc1ccc(CNC(=O)c2ccc3c(c2)nnn3C2CCCC2)cc1` the “activity change, negative = inhibition” value was -2.27%.
In the case of `CN1/C(=c2/s/c(=C3/C(=O)N(c4ccccc4)NC3=Nc3ccccc3)n(C)c2=O)C(C)(C)c2ccccc21`, the Potency is reported as 10 µM (active).
For `Cc1ccc(NC(=O)c2cc3cc(C)ccc3n2C)cc1`, the “activity change, negative = inhibition” value was -7.6%.
For `CCCSc1nc2sc3c(c2c(=O)n1-c1cccc(Br)c1)CC(C)(C)OC3`, the “activity change, negative = inhibition” value was 3.93%.
For `CNC(=O)c1cc2c(ccc3ccccc32)oc1=N`, the “activity change, negative = inhibition” value was 4.85%.
`COC(=O)c1ccccc1NC(=O)c1ccc2c(=O)n3c(nc2c1)CCCCC3` was tested, and the “activity change, negative = inhibition” value was 0.816%.
In the case of `Cc1ccccc1Nc1scc(-c2ccc(Br)cc2)[n+]1-c1ccccc1C`, the Potency is reported as 11.2 µM (active).
For `COc1ccc(C)cc1NC(=O)NCc1ccccn1`, the “activity change, negative = inhibition” value was -14.3%.
With `O=S(=O)(Nc1ccc2nc(-c3cccc(Cl)c3)oc2c1)c1ccccc1` the “activity change, negative = inhibition” value was -6.28%.
Further: nearly all actives have a fitted effect of over 60% in size.
On the % scale 0 is the no-effect control and ±100 the full control effect; potency means the concentration at half of the fitted maximal effect.
